From PubChem BioAssay AID1259343 (VanderVen Lab, College of Veterinary Medicine, Cornell …, 2017)
The campaign covered roughly 6,200 compounds. About 2,900 (47%) were called active. So high a share suggests a set chosen from earlier hits. Some of the results follow. A number with no mark means an inactive call. Rule as the data show it: active = inhibition above about 50%; inactive = the rest.

Test: Mycobacterium tuberculosis growth inhibition, primary screen (AID 1259343)
Conditions: inhibition: at 10 µM, hits give high values; outcome: 10 uM

| Structure (SMILES) | inhibition |
| --- | --- |
| Oc1ccccc1Oc1ccc(Oc2ccccc2O)cc1 | 25.7% |
| O=C(NCCC(=O)N1CCOC(COCc2ccc(F)cc2Cl)C1)OCc1ccccc1 (configuration not stated) | 61% (active) |
| O=[N+]([O-])c1ccc(C2CN=C(Nc3ccccc3)O2)cc1 (configuration not stated) | 74% (active) |
| COc1ccc(C(=O)Nc2nc(-c3ccccc3)cs2)cc1 | 22.9% |
| Cc1cc(NC(=O)c2cccc3ccccc23)n(-c2nc(C)c(C)c(=O)[nH]2)n1 | -30.4% |
| CCOC(=O)c1cc(-c2ccccc2)sc1NC(=O)CC(=O)OC | 81% (active) |
| Cc1cc(-c2n[nH]c(=S)o2)c(C)n1-c1ccccc1 | 70.3% (active) |
| O=C(NCc1ccccc1)c1cccc(OC2CCN(C3Cc4ccccc4C3)CC2)c1 | 82.7% (active) |
| CCOC(=O)CSc1nnc(CNc2ccc(C)c(Cl)c2)n1C | 94.2% (active) |
| O=C(c1cnc2cc3c(cc2c1)OC1(CCCC1)O3)c1ccccc1O | -7.11% |
| OCCn1c(CSc2nc3ccccc3o2)nc2ccc(Cl)cc21 | -42.1% |
| O=C(NCc1ccco1)C12CC3CC(CC(C3)C1)C2 | 98.1% (active) |
| COc1cccc(-c2ccccc2NC(=O)C2CCN(Cc3cc4ccccc4[nH]3)CC2)c1 | 17.3% |
| COc1ccc2c(c1)CC(C(=O)N(C)Cc1ccco1)CO2 (configuration not stated) | -34.5% |
| Cc1ccc(/C(N)=N\OC(=O)CCc2ccccc2)cc1 | 29.4% |
| COc1ccc(-c2nc3ccccc3c(=O)o2)cc1[N+](=O)[O-] | 83.1% (active) |

| Structure (SMILES) | inhibition |
| --- | --- |
| Cc1cc(OCC(=O)Nc2ncn[nH]2)c(C)cc1Br | 71.5% (active) |
| CN=c1scc(-c2ccccc2)n1N=Cc1cccc(C(F)(F)F)c1 | 1.23% |
| O=C(NNC(=O)c1ccc(COc2ccccc2)o1)c1ccco1 | 59.7% (active) |
| c1nc(NC2CC3CC2C2CCCC32)c2sccc2n1 (configuration not stated) | 30.1% |
| O=C(Nc1ccccc1Cl)c1csc2c1CCCC2 | 50% |
| CCOC(=O)C1=C(O)CSC1=Nc1ccc(Cl)cc1 | 16.2% |
| O=S(=O)(Nc1nc2ccccc2nc1Nc1ccccc1)c1ccc(Br)s1 | 80.6% (active) |
| O=[N+]([O-])c1cc(NC(=S)NC2CCCCC2)ccc1Cl | 99.3% (active) |
| CCOc1ccccc1-n1nnc(C(=O)Nc2ccc(C(C)=O)cc2)c1C | 70% (active) |
| COc1cc(-c2ccc(=O)n(Cc3ccccc3C)n2)cc(OC)c1OC | inactive |
| Cc1cccc2c(=O)[nH]c(Cn3nnn(-c4cccs4)c3=O)nc12 | -0.78% |
| Cc1cc(=O)[nH]c(-n2nc(-c3cccs3)cc2NC(=O)COc2ccccc2F)n1 | -30.7% |
| COCc1nc(NCCC2=CCCCC2)c2cnn(C)c2n1 | -33.4% |
| c1csc(-c2noc(CSc3nc4ccccc4o3)n2)c1 | 100% (active) |
| O=C(CN1CCc2ccccc2C1)NCC1CCN(c2ccccc2)C1 (configuration not stated) | 91.3% (active) |
| O=P1(Nc2ccc(-c3ccccc3)cc2)C=C(c2ccccc2)OC(c2ccccc2)=C1 | 98.4% (active) |
